# VDR inhibitor: vitamin D3 receptor (human) inhibition. P11473. VDR-SRC2-3 peptide fluorescence polarization, 2 h. Potency, µM, for the others: max response, negative = inhibition, usual class: inhibitors. hit rate 0.93% among 400,000; further: potency means the concentration at half of the fitted maximal effect; on the % scale 0 is the no-effect control and ±100 the full control effect
#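 Two reagent solutions held at 4 deg C in the dark were dispensed, compounds pinned at 23 nl, and the mixture incubated 2 h at room temperature. Read-out: fluorescence polarization of VDR–SRC2-3 peptide binding.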
# TCR activator: activates T cell receptor signaling. primary human leukocytes, anti-CD3, IL-2 HTRF, 48 h. 330,000 tested, under 10 active. AID 504894. Potency, µM (top dose mostly 9.22 µM), for the others: at the top dose activation of IL-2 secretion, hits mostly activators; further: % of control where 0% means no effect
#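 Primary human leukocytes receive a-CD3 beads and test compound and are incubated 48 hr. Secreted IL-2 is then assayed by HTRF, measuring 665nm acceptor emission after 320nm excitation of the europium donor.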
# PI5P4K alpha inh: inhibitors of human PI5P4K alpha. P48426. PI5P4Kalpha enzyme, ADP-Glo luminescence, 60 min; active compounds read low. max response, %. hit rate 1.2% among 330,000. AID 652105; active means max response of -50% or lower; inconclusive means between -30% and -50%; inactive means -30% or higher; further: value at the top dose of about 77 µM; on the % scale 0 is the no-effect control and ±100 the full control effect
#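 Controls without substrate or without enzyme flank wells where PI5P4Kalpha converts substrate using 5 microM ATP (final). Incubation lasts 60 minutes at room temperature; ADP formed is read by ADP-Glo luminescence.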
# FEN1 inh: human FEN1 inhibition; Recombinant FEN1 flap cleavage, fluorescence, 15 min; Potency, µM (top dose mostly 114 µM), for the others: at the highest dose activity change, negative = inhibition, usual class: inhibitors; hit rate 0.35% among 390,000; P39748; further: potency means the concentration at half of the fitted maximal effect; on the % scale 0 is the no-effect control and ±100 the full control effect; nearly all actives have a fitted effect of over 65% in size
#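 Reaction started by adding substrate (50 nM final) to 10 nM enzyme after 15 min room-temperature compound preincubation. Reads at 0 and 15 min, with data normalized and fitted to a four-parameter Hill equation.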
# PLK1 PBD inh: inhibitors of human PLK1 polo-box domain binding | Plk1 PBD binding of FITC phosphopeptide, fluorescence polarization | P53350 | Potency, µM, for the others: max response, negative = inhibition, hits mostly inhibitors | hit rate 2.8% among 360,000; further: potency means the concentration at half of the fitted maximal effect; series mostly up to about 57 µM; on the % scale 0 is the no-effect control and ±100 the full control effect; nearly all actives have a fitted effect of over 65% in size
# Target sequence (P53350 whole entry, looked up, the tested form may be a part): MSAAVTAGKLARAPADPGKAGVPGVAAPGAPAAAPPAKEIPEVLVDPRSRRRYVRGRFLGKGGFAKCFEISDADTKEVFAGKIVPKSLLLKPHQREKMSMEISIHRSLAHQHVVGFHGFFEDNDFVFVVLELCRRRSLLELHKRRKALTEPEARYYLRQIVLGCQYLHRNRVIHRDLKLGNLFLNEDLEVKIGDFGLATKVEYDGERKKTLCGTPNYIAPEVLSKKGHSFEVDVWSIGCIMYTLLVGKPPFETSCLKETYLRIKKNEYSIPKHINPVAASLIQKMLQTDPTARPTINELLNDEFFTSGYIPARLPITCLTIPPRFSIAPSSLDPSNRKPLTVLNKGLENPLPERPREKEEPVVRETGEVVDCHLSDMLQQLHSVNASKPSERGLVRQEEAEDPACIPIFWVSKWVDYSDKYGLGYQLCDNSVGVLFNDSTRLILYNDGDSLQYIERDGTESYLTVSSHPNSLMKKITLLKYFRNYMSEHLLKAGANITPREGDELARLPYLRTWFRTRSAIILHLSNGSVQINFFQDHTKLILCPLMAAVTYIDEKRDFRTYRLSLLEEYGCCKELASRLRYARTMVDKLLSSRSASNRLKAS
# WRN helicase inh: WRN helicase (human) inhibition | Potency, µM (highest dose often 114 µM), for inactives: top-dose activity change, negative = inhibition, hits mostly inhibitors | Q14191 | AID 651768 | hit rate 0.46% among 360,000 | WRN helicase unwinding, fluorescent forked duplex, kinetic; further: potency means the concentration at half of the fitted maximal effect; on the % scale 0 is the no-effect control and ±100 the full control effect; nearly all actives have a fitted effect of over 55% in size
#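 Kinetic fluorescence helicase assay: unwinding of a quenched forked DNA duplex (100 nM final) with 2 mM ATP final raises red fluorescence (525/598 nm). Compounds sat 15 min at room temperature with 20 nM WRN beforehand.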
# USP1 UbRho: USP1-UAF1 deubiquitinase inhibition validated; shares compounds with VDR inhibitor; Ub-Rhodamine cleavage, fluorescence kinetic read; Potency, µM (doses to about 56.8 µM), for inactives: at the highest dose activity change, negative = inhibition, actives largely listed as inhibitors; hit rate 50% among 50; AID 540327
# VDR confirm: inhibits human vitamin D receptor, primary hit validation | shares compounds with VDR inhibitor | VDR-coactivator inhibition assay, qHTS confirmation | Potency, µM, usual class: inhibitors | hit rate 89% among 840; further: potency means the concentration at half of the fitted maximal effect
# VDR FP fluor: VDR (human) coactivator binding inhibition, fluorescein polarization | shares compounds with VDR inhibitor | VDR-coactivator binding, fluorescein fluorescence polarization | Potency, µM (titrated, usually from 57.1 µM), for inactives: at the highest dose activity change, negative = inhibition, usual class: inhibitors | hit rate 48% among 840 | AID 602200; further: potency means the concentration at half of the fitted maximal effect
# VDR bla reporter: confirmation of human vitamin D receptor inhibitors in reporter cells; hit rate 23% among 840; shares compounds with VDR inhibitor; VDR beta-lactamase reporter cells, FRET ratio; cells co-treated with VDR agonist LG190178; Potency, µM (titrated, usually from 46.1 µM), inactives show at the highest dose activity change, negative = inhibition, most hits filed as inhibitors; further: potency means the concentration at half of the fitted maximal effect; on the % scale 0 is the no-effect control and ±100 the full control effect
# VDR viability: cell toxicity, VDR inhibitor hit counter-screen | shares compounds with VDR inhibitor | cytotoxicity counter-screen, cell viability, qHTS | Potency, µM (series often up to 48.3 µM), for inactives: at the highest dose activity change, negative = cytotoxicity, hits mostly cytotoxic | hit rate 18% among 840;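 further: potency means the concentration at half of the fitted maximal effect; plate controls were DMSO for no effect and high-concentration cycloheximide for full effect; nearly all actives have a fitted effect of over 75% in size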
# * hit, by the source's call; ? = inconclusive; . = no result shown; [ ] = remark or other dose. The list is not random: actives were taken first. Their share in the collection is about 3.7%. Unless noted, the call rests on the fitted dose curve; in most records, active means well fitted curve in the direction sought with a large enough effect; inconclusive means small, poorly fitted or top-dose-only effect, or another doubt; inactive means no such curve, though single readings can be large; an effect the other way counts as inactive or inconclusive.
SMILES,VDR inhibitor,TCR activator,PI5P4K alpha inh,FEN1 inh,PLK1 PBD inh,WRN helicase inh,VDR confirm,VDR FP fluor,VDR bla reporter,VDR viability,others
Cc1ccc(C2(C)NC(=O)N(CC(=O)Nc3nc(-c4ccccn4)cs3)C2=O)cc1 (stereo unspecified),?,-2%,-59*,-4%,4.2µM*,?,11*,?,?,-16%,
C/C(=C\C[Si](C)(C)C)CCC=O,-11%,.,.,.,.,.,.,.,.,.,
Nc1c(C(=O)N/N=C/c2cccnc2)oc2nc(-c3ccco3)cc(-c3ccco3)c12,6%,-18%,-12,-14%,-6%,-28%,.,.,.,.,
Oc1ccc(N=C/C=C/c2cccc(Br)c2)cc1-c1nc2ccccc2s1,?,4%[46.1 µM],-59*,-11%,?,?,8.9*,22µM*,18µM*,?,
N#C/C(=C\c1ccc(-c2cc(Cl)ccc2Cl)o1)C(=O)Nc1cccc2ncccc12,?,.,.,?,.,.,.,.,.,.,USP1 UbRho=?
O=C(/C=C/c1cccc([N+](=O)[O-])c1)c1cccs1,?,-1%[46.1 µM],-1,-4%,-29%,-30%,5.6*,7.9µM*,-3%,?,
COC(=O)c1c(NC(=O)/C(C#N)=C/c2ccc(OC)cc2)sc2c1CCC2,-14%,.,.,6%,.,.,.,.,.,.,
O=C1C(=O)c2c(C(=O)c3ccccc3)coc2-c2ccccc21,3.2µM*,2%,-9,-17%,?,?,4.2*,?,?,18µM*,
O=C(Nc1nccs1)c1ccc(S(=O)(=O)N2CCOCC2)cc1,114%,2%,2,79µM*,-9%,4%,.,.,.,.,
CC(Sc1nnc(C(F)(F)F)n1C)C(=O)Nc1ccc(N2CCOCC2)cc1 (stereo unspecified),11%,-5%,-3,23%,-3%,-4%,.,.,.,.,
CC1(C)Cc2ccccc2C2=NNC(=O)C2=N1,11µM*,.,0,1%,-21%,-3%[11.6 µM],?,?,-14%,?,
C=CC(C)(C)c1c(O)c(CC=C(C)C)c(O)c2c(=O)c3ccc(O)c(O)c3oc12,9%,1%,-12,-26%,7%,-12%,.,.,.,.,
CC(=O)c1ccc(N=C2C(=O)Nc3ccccc32)cc1,4µM*,9%,-4,6%,?,-3%[57.1 µM],3.4*,3.5µM*,16%,-7%,
COC(=O)CC1=NN(c2ccc(OC)cc2)C(=O)/C1=C\c1ccc(Cl)cc1,40µM*,-2%[46.1 µM],-14,-16%,2.4µM*,-16%,21*,?,-5%,-10%,
CC1C/C(=C\c2cccnc2)C(=O)/C(=C/c2cccnc2)C1 (stereo unspecified),35µM*,-3%,-11,2%,-14%,-16%,12*,?,2.1µM*,?,
COc1ccc(N=Cc2nc(-c3ccccc3)oc2OC(=O)c2ccccc2)cc1,40µM*,-7%[46.1 µM],4,10%,?,-1%,9.5*,?,2%,6%,
c1ccc(Cc2nn3c(COc4ccccc4)nnc3s2)cc1,79µM*,.,.,2%,4.2µM*,-7%,24*,?,11%,28%,
COc1ccc(Cl)cc1NC(=O)CSc1nc2c([nH]c3ccccc32)c(=O)n1-c1ccccc1,10%,.,.,8%,.,.,.,.,.,.,
O=C(c1ccccc1)N1CCCCC1CCN1CCCCC1 (stereo unspecified),1%,.,.,-3%,.,.,.,.,.,.,
Cc1cccc(N(C(=O)c2snc(C(N)=O)c2N)C(C(=O)NCC2CCCO2)c2cccs2)c1 (stereo unspecified),-12%,1%,-4,-30%,-14%,-4%,.,.,.,.,
CCOc1ccc(NC(=O)CC2SC(=O)N(c3ccccc3)C2=O)cc1 (stereo unspecified),28µM*,8%,-3,7%,9.5µM*,?,?,?,29%,14%,
CN(C)c1ncc2nc(-c3ccccc3)c(=O)n(CCC#N)c2n1,10%,.,.,.,.,.,.,.,.,.,
Cc1sc(NC(=O)/C=C/C(=O)O)c(C(N)=O)c1-c1ccc(C(C)(C)C)cc1,79µM*,4%[46.1 µM],?,-9%,27µM*,-26%,.,.,.,.,
Cc1cc(C)c(S(=O)(=O)/N=C2/C=C(SCC(=O)O)C(=O)c3ccccc32)cc1C,7.9µM*,.,?,10µM*,0.84µM*,18µM*,4.2*,?,-1%,?,
Cc1ccccc1CNC(=O)c1ccc(Cn2c(SCc3ccccc3)nc3cccnc32)cc1,-2%,.,.,18%,.,.,.,.,.,.,
SMILES,VDR inhibitor,TCR activator,PI5P4K alpha inh,FEN1 inh,PLK1 PBD inh,WRN helicase inh,VDR confirm,VDR FP fluor,VDR bla reporter,VDR viability,others
Cc1cc(NC(=O)CSc2ncc(CO)n2Cc2ccc(F)cc2)no1,12%,13%,8,-1%,-11%,2%,.,.,.,.,
O=C(C[n+]1ccccc1Br)c1ccc(O)c(O)c1,.,.,.,9%,.,.,.,.,.,.,
O=C(Nc1ccc(S(=O)(=O)Nc2nccs2)cc1)c1cc(-c2ccccn2)nc2ccccc12,-7%,-6%,-18,-26%,-26%,?,.,.,.,.,
CC1CCN(c2nc3c(c(=O)[nH]c(=O)n3C)n2Cc2ccccc2)CC1,-23%,4%,-5,2%,-8%,3%,.,.,.,.,
Cc1nc(N=Nc2ccc(C(=O)O)cc2)c(COP(=O)(O)O)c(C=O)c1O,-3%,.,.,.,.,.,.,.,.,.,USP1 UbRho=5.9µM*
CCC(C)(C)c1nnc(NC(=O)C2CCN(C(=O)c3ccco3)CC2)s1,50µM*,0%,?,-35%,2.4µM*,?,6.7*,?,-12%,4%,
Nc1nc2ncn(COCCO)c2c(=O)[nH]1,.,.,.,-5%,.,.,.,.,.,.,
NC(=O)c1ccc(N=C2C(=O)Nc3ccc([N+](=O)[O-])cc32)cc1,?,-2%,5,?,?,4%,0.63*,0.71µM*,-16%,-21%,
CCC(Cn1nnc2ccccc2c1=O)NC(=O)Nc1ccc(C)cc1C (stereo unspecified),-1%,.,.,-4%,.,.,.,.,.,.,
C[C@@H]1c2ccccc2CN1CC1=NCCN1,3%,.,.,.,.,.,.,.,.,.,USP1 UbRho=-11%[114 µM]
